# In PubChem BioAssay (NCATS):
# Records with an inconclusive call do not appear. Where a call stands in place of a potency, no number is given. More than one record can exist for a structure, and the calls need not agree. The source made the active and inactive calls. Unless noted, calls come from the whole dose curve; as a rule, active = well fitted curve in the direction sought with a large enough effect; inconclusive = small, poorly fitted or top-dose-only effect, or another doubt; inactive = no such curve, though single readings can be large; an effect the other way counts as inactive or inconclusive.
# Key:
# [1] = biological target: ATP-dependent DNA helicase Q1 (Homo sapiens) (UniProt P46063); assay: qHTS Validation Assay for Inhibitors of RecQ-Like Dna Helicase 1 (RECQ1) (AID 2353)
# ATP-dependent DNA helicase Q1 (Homo sapiens), sequence (P46063 whole entry, looked up): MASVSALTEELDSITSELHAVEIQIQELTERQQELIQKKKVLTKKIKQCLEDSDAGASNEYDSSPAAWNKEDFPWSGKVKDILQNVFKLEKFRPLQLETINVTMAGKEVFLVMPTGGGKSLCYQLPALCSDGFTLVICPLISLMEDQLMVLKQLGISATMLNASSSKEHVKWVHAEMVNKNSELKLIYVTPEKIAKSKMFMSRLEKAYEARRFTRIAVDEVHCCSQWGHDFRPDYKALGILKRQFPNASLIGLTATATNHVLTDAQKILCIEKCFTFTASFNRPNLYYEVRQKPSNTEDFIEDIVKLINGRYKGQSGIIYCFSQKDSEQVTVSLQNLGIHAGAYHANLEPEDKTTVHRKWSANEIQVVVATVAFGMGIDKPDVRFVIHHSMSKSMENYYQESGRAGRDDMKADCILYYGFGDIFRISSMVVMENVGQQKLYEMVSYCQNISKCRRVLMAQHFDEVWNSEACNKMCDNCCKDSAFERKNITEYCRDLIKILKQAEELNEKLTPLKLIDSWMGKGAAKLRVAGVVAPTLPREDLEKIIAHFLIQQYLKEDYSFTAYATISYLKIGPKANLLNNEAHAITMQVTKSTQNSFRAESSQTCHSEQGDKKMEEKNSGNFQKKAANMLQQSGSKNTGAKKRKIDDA
# Outline: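 50 nM RECQ1T1 preincubated 15 min with compound in Tris pH 8.0 buffer with MgCl2, DTT, Tween-20 and 2.5 ug/ml poly(dI-dC); started with 200 nM TAMRA/BHQ-2 forked duplex and 2 mM ATP. Unwinding read as fluorescence (525/598 nm), two reads 2 h apart.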
# [2] = High Content Imaging Cell-Based qHTS for Inhibitors of the mTORC1 Signaling Pathway in MEF Cells (AID 2667); note: potency is the fitted concentration of half-maximal effect
# Outline: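 WT MEFs (Tsc2-/-, p53-/- re-expressing Tsc2), in DMEM + 10% FBS, were treated with compound for 24 h at 37 C. Cells were then fixed and stained for phospho-rpS6 Ser235/236 with propidium iodide as cell count. Values are % positive cells, with thresholds set against rapamycin-treated cells.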
# [3] = biological target: Ubiquitin carboxyl-terminal hydrolase 2 (Homo sapiens) (UniProt O75604); assay: qHTS Validation Assay for Inhibitors of Ubiquitin-specific Protease USP2a Using CHOP2 as the Reporter (AID 463106)
# Ubiquitin carboxyl-terminal hydrolase 2 (Homo sapiens), sequence (O75604 whole entry, looked up): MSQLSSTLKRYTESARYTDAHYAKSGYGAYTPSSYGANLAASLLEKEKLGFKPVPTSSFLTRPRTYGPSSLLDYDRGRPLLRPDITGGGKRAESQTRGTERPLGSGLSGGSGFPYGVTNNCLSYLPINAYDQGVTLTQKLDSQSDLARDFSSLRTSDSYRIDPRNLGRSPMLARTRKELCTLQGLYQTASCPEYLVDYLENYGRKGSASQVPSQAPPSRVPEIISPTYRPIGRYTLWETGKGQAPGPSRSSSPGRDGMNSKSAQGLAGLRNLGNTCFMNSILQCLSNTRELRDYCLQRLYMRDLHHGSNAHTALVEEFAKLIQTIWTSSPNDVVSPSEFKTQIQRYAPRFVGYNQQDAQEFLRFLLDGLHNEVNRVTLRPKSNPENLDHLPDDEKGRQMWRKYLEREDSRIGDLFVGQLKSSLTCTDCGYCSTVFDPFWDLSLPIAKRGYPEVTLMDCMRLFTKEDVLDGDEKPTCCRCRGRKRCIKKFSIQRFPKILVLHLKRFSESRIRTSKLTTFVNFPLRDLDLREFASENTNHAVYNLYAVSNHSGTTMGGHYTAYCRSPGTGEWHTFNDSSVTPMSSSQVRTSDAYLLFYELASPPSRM
# Outline: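 USP2 core (10 nM final) was preincubated with compound 30 min at RT in pH 8.0 Tris/CaCl2/beta-ME/CHAPS buffer. Ub-CHOP2 and reporter substrate (25 nM final each) were then added, with fluorescence (Ex 485/Em 531) read after 60 min. Data were normalized to NEM full inhibition and fitted to concentration-response curves.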
# [4] = biological target: Tumor susceptibility gene 101 protein (Homo sapiens) (UniProt Q99816); assay: qHTS Validation Assay for Iinhibitors of HIV-1 Budding by Blocking the Interaction of PTAP/TSG101 (AID 485342; calls by dose curve)
# Tumor susceptibility gene 101 protein (Homo sapiens), sequence (Q99816 whole entry, looked up, the tested form may be a part): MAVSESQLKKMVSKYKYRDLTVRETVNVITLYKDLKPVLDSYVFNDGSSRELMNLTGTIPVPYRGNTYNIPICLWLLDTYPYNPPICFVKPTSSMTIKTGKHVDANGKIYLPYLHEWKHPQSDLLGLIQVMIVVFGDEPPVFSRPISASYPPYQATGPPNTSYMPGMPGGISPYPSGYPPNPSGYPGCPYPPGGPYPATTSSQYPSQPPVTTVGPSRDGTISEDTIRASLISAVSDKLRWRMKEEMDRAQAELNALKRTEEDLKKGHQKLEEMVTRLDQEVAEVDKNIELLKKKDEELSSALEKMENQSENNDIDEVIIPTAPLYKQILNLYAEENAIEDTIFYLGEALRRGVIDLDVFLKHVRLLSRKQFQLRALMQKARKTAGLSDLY
# Outline: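 Tsg101 binding domain (10 uM final) in pH 7.5 HEPES/NaCl/Tween 20/EDTA/TCEP buffer was mixed with pin-transferred compounds, then FITC-labeled PTAP peptide (50 nM final) was added; after 20 min at r.t., fluorescence polarization was read.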
# [5] = biological target: Beta-2 adrenergic receptor (Homo sapiens) (UniProt P07550); assay: qHTS validation assay of beta-arrestin-biased ligands of beta2-adrenergic receptor (AID 485366)
# Beta-2 adrenergic receptor (Homo sapiens), sequence (P07550 whole entry, looked up): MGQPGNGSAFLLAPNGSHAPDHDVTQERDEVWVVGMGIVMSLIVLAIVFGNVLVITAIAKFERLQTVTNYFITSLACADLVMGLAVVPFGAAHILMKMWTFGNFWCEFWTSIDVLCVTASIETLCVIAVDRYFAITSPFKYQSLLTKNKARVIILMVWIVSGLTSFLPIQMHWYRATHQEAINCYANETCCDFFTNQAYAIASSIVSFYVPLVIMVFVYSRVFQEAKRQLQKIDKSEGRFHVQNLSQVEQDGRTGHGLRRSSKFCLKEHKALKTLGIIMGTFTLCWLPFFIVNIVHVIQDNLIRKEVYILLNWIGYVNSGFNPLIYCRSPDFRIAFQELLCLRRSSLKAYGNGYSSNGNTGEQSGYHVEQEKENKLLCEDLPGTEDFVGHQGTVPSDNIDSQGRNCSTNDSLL
# Outline: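 Arrestin-recruitment (Tango) reporter: ligand-bound beta2-AR recruits beta-arrestin, releasing tTA, which upregulates luciferase. Titrations of up to 46 microM incubated 18 hr at 37 degrees C before luminescent readout.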
# [6] = biological target: ATP-dependent 6-phosphofructokinase (Trypanosoma brucei brucei) (UniProt O15648); assay: qHTS Validation Assay to Find Inhibitors of T. brucei phosphofructokinase (AID 485368); note: potency is the fitted concentration of half-maximal effect
# Outline: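 Steps: substrate mix (0.5 mM F6P, 0.1 mM ATP, MgCl2, TEA pH 8.0); compound; 1.25 nM T. brucei PFK; 45 min RT; ATP depletion 10 min; ADP-to-ATP detection 10 min; luminescence read; curve fitting and classification.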
# [7] = Quantitative high throughput screen for delayed death inhibitors of the malarial parasite plastid, 96 hour incubation (AID 488745); note: nearly all actives have a fitted effect of over 70% in size; note: potency is the fitted concentration of half-maximal effect
# Outline: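 Growth of reporter-bearing P. falciparum in red cells is measured after 96 h with compound, covering two erythrocytic cycles. Luminescence from the integrated luciferase serves as the growth signal.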
# [8] = biological target: Thioredoxin reductase 1, cytoplasmic (Rattus norvegicus) (UniProt O89049); assay: qHTS Assay for Substrates of Mammalian Selenoprotein Thioredoxin Reductase 1 (TrxR1) (AID 488772);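 note: NADPH fluorescence in the first read after selenite addition and not the 8 min delta; series mostly up to about 57 µM; a drop in NADPH fluorescence below the no-compound background marks a TrxR1 substrate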
# Outline: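 Quantitative HTS in Tris-HCl buffer at pH 7.5 with EDTA and Tween-20, using rat TrxR1, 400 uM NADPH and 400 uM selenite (final). A fall in initial NADPH fluorescence relative to background marked substrate behaviour.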
# [9] = biological target: Thioredoxin reductase 1, cytoplasmic (Rattus norvegicus) (UniProt O89049); assay: qHTS Assay for Inhibitors of Mammalian Selenoprotein Thioredoxin Reductase 1 (TrxR1) (AID 488773); details: Potency: inhibition; note: nearly all actives have a fitted effect of over 40% in size; note: potency is the fitted concentration of half-maximal effect
# Outline: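 Steps: enzyme (90 nM) plus NADPH (400 uM final), 5 min at ~22 deg C; compound added, 15 min; selenite (400 uM final) added; fluorescence followed for 8 min. Concentration-response curves derived from the normalized delta values.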
# [10] = biological target: Flap endonuclease 1 (Homo sapiens) (UniProt P39748); assay: qHTS Validation Assay for the Inhibitors of Human Flap endonuclease 1 (FEN1) (AID 488816); note: potency is the fitted concentration of half-maximal effect
# Outline: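 Human FEN1 (10 nM) preincubated 15 min at room temperature with compounds, then flap DNA substrate added at 50 nM final. Fluorescence read at 0 and 15 min; concentration-response fitted with four-parameter Hill equation.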
# [11] = biological target: M-phase phosphoprotein 8 (Homo sapiens) (UniProt Q99549); assay: qHTS Validation Assay for Inhibitors for MPP8 Chromodomain Interactions with Methylated Histone Tails (AID 488949); note: nearly all actives have a fitted effect of over 55% in size; note: potency is the fitted concentration of half-maximal effect
# Outline: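 MPP8 (50 nM) was preincubated with biotinylated H3(1-18)K9me3 peptide (50 nM) in PBS pH 7.4, 0.01% Tween-20 for 30 min at room temperature, then with compounds for 30 min; binding was detected by AlphaScreen.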
# [12] = Cytometric Cell-Based qHTS for Inhibitors of the mTORC1 Signaling Pathway in MEF (Tsc2-/-, p53-/-) Cells (AID 2660);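 note: percent of cells above a phospho-rpS6 to PI ratio cutoff in each well; series mostly up to about 38 µM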
# Outline: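 Immunofluorescence qHTS of rpS6 Ser235/236 phosphorylation: MEFs (Tsc2-/-, p53-/-) treated 24 h, 37 C, in DMEM + 10% FBS. Alexa-488 signal normalized to PI count, referenced to rapamycin (7.5 nM) and DMSO; PI cell number recorded for viability.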
# [13] = High Content Imaging Cell-Based qHTS for Inhibitors of the mTORC1 Signaling Pathway in MEF (Tsc2-/-, p53-/-) Cells (AID 2666);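 note: percent of cells scored positive for phospho-rpS6 Ser235/236 immunostaining by imaging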
# Outline: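 Phospho-rpS6 (Ser235/236) immunofluorescence, normalized and scored as % positive cells using rapamycin and DMSO controls, was read in empty-vector Tsc2-/-, p53-/- MEFs after 24 h compound exposure at 37 C; propidium iodide counted cells.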
# [14] = Cytometry Cell-Based qHTS for Inhibitors of the mTORC1 Signaling Pathway in MEF cells (AID 2668); note: potency is the fitted concentration of half-maximal effect
# Outline: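 WT MEFs (Tsc2-/-, p53-/- stably re-expressing WT Tsc2) in DMEM + 10% FBS received compounds 24 hrs after plating, for 24 hrs at 37 degree Celsius. Fixed cells stained with Alexa-488 anti-phospho-rpS6 Ser235/236 and propidium iodide; laser-scanning cytometry read-out.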
# [15] = Validation screen for inhibitors of Lassa infection (AID 463096; calls by dose curve; note: potency is the fitted concentration of half-maximal effect)
# [16] = Validation screen for small molecules that induce DNA re-replication in MCF 10A normal breast cells (AID 463097); note: nearly all actives have a fitted effect of over 60% in size; note: potency is the fitted concentration of half-maximal effect
# Outline: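 Readout: Hoechst nuclear fluorescence intensity, 405 ex / 500-530 em, by scanning plate imager; re-replication scored as increase in nuclei with elevated DNA content. Cells exposed to compound 48 hr, 37 C, 5% CO2 beforehand.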
# [17] = biological target: DNA polymerase III PolC-type (Bacillus subtilis (strain 168)) (UniProt P13267); assay: qHTS Validation Assay for the Inhibitors of DNA Replication in Gram-Positive Bacteria (AID 485295); note: potency is the fitted concentration of half-maximal effect
# DNA polymerase III PolC-type (Bacillus subtilis (strain 168)), sequence (P13267 whole entry, looked up): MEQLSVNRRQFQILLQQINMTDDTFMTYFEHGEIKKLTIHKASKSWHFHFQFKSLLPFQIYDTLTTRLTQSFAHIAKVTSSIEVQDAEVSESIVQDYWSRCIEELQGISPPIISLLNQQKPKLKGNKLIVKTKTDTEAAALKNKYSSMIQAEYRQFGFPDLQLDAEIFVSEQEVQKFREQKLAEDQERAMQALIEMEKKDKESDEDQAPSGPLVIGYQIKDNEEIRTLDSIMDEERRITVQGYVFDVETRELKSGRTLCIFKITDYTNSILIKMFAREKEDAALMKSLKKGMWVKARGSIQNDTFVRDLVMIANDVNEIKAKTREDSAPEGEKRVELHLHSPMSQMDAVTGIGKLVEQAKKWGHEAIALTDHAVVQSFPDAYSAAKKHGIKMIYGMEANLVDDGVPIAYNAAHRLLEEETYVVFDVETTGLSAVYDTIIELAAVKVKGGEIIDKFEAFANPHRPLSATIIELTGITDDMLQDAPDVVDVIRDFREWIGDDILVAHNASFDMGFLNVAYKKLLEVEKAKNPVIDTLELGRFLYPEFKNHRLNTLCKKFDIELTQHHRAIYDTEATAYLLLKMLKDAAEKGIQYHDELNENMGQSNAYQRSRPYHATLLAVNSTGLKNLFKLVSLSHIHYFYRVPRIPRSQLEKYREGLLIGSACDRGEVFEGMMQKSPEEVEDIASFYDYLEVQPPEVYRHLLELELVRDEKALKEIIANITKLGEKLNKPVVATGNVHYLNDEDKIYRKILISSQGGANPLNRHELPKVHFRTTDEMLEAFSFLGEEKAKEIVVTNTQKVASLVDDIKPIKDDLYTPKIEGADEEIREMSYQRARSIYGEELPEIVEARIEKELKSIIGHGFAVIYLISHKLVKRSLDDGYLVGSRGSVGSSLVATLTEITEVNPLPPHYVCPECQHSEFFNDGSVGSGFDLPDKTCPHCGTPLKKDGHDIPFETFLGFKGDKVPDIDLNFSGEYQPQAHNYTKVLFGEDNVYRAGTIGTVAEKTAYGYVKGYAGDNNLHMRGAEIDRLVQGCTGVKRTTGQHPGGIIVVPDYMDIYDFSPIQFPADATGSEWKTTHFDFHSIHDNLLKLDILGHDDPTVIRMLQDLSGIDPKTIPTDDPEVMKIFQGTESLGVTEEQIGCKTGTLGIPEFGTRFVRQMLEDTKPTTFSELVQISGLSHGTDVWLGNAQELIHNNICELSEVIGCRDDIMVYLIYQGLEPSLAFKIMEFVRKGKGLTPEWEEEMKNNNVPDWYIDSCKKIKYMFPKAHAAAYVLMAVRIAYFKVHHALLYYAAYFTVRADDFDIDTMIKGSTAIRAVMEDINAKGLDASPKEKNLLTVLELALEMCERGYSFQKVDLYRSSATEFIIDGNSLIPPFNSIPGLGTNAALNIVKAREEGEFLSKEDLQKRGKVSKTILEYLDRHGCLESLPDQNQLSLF
# Outline: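 Reconstituted B. subtilis holoenzyme (Pol III, beta clamp, SSB, primase) was preincubated with compound at room temperature, then given single-stranded circular M13Gori plus dNTPs and NTPs. EDTA-containing PicoGreen stopped the reaction, and dsDNA product was read by fluorescence.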
# [18] = qHTS Validation Assay to Find Inhibitors of Chronic Active B-Cell Receptor Signaling (AID 485345; active = well fitted curve in the direction sought with a large enough effect in the main read-out, with a control signal flat, not every such curve was filed as active)
# Outline: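 TMD8 ABC-DLBCL cells stably carrying doxycycline-inducible IkappaBalpha–green luciferase fusion plus unfused red luciferase; compounds 46 uM to 3 nM, 4 h at 37C with doxycycline. Corrected green/red luminescence ratio normalized to 10 uM MG-132 and basal cell wells; curves fitted.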
# [19] = Quantitative high throughput screen for delayed death inhibitors of the malarial parasite plastid, 48 hour incubation (AID 488752); note: nearly all actives have a fitted effect of over 65% in size
# Outline: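 One parasite generation (48 h, 37 C, 5% CO2) of luciferase-reporter P. falciparum in erythrocytes is run with test compound; decreased luminescence indicates inhibited growth.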
# [20] = biological target: RecQ-like DNA helicase BLM (Homo sapiens) (UniProt P54132); assay: qHTS Validation Assay for Inhibitors of Bloom's syndrome helicase (BLM) (AID 2364); note: potency is the fitted concentration of half-maximal effect
# RecQ-like DNA helicase BLM (Homo sapiens), sequence (P54132 whole entry, looked up): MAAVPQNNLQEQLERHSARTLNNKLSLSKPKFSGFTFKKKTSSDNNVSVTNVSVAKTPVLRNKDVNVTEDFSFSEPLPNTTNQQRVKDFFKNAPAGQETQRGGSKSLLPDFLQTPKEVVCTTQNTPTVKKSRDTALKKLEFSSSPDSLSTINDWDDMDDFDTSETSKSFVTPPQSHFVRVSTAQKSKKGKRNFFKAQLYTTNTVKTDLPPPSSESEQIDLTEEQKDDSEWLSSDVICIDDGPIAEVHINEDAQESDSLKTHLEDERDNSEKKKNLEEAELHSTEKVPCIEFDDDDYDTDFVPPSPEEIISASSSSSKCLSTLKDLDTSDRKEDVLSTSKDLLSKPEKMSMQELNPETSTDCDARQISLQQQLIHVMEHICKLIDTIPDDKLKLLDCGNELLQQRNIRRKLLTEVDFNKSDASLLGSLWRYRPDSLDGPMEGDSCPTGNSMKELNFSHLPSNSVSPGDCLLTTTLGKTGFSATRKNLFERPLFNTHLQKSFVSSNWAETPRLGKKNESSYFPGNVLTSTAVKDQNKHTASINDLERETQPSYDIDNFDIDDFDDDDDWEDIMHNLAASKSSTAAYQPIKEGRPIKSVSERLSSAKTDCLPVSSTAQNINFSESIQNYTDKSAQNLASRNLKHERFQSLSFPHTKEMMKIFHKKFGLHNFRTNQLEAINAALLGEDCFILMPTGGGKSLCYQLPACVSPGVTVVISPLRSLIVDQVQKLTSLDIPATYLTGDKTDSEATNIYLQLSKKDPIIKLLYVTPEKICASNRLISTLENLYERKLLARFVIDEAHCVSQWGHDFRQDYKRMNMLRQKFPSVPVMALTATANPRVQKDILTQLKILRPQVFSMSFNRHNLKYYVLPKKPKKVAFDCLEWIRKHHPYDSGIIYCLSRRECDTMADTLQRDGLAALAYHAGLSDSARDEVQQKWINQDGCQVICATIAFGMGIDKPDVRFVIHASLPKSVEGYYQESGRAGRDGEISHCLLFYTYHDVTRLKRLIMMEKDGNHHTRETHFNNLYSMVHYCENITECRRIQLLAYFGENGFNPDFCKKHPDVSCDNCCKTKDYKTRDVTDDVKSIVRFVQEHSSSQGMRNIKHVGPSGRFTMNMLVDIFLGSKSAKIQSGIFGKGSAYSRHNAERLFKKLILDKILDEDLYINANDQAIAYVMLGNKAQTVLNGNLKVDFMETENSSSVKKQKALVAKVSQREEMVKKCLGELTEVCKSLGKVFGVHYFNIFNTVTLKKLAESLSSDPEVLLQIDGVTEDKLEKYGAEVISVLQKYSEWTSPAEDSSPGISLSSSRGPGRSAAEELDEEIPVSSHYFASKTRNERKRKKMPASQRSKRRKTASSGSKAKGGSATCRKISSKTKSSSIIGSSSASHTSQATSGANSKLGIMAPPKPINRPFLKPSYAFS
# Outline: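 50 nM BLM preincubated 15 min at room temperature with compound in pH 8.0 Tris buffer containing 2.5 ug/ml poly(dI-dC); started with 200 nM TAMRA/BHQ-2 forked duplex and 2 mM ATP (final). Unwinding read as TAMRA fluorescence increase, two reads 2 h apart.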
Compound,outcome [1],Potency [2],Potency [3],outcome [4],outcome [5],Potency [6],Potency [7],outcome [8],Potency [9],Potency [10],Potency [11],outcome [12],Potency [13],Potency [14],Potency [15],Potency [16],Potency [17],outcome [18],Potency [19],Potency [20]
O=c1[nH]c2ccccc2n1C1CCN(CCCC(c2ccc(F)cc2)c2ccc(F)cc2)CC1,inactive,16.5 µM (active),inactive,inactive,inactive,inactive,10.4 µM (active),inactive,inactive,inactive,22.4 µM (active),–,–,–,–,–,–,–,–,–
Cc1ncc(CNC(=O)N(CCCl)N=O)c(N)n1,inactive,inactive,inactive,inactive,inactive,inactive,inactive,inactive,inactive,inactive,inactive,inactive,inactive,inactive,inactive,inactive,inactive,inactive,inactive,–
CCCC(C)(COC(N)=O)COC(=O)NC(C)C (centres undefined),inactive,inactive,inactive,inactive,inactive,–,inactive,inactive,inactive,inactive,inactive,inactive,inactive,inactive,inactive,inactive,inactive,inactive,inactive,inactive
CC[N+](CC)(CC)CC,inactive,–,–,–,–,–,4.15 µM (active),–,–,inactive,inactive,–,–,–,inactive,inactive,–,–,–,inactive
CC(CCc1ccccc1)NC(C)C(O)c1ccc(O)cc1 (centres undefined),inactive,inactive,inactive,inactive,inactive,inactive,inactive,inactive,inactive,inactive,inactive,inactive,inactive,inactive,inactive,inactive,inactive,inactive,inactive,–
c1ccc(C2CC2)c(OCC2=NCCN2)c1,inactive,inactive,inactive,inactive,inactive,inactive,inactive,inactive,inactive,inactive,inactive,inactive,inactive,inactive,inactive,inactive,inactive,inactive,inactive,inactive
c1ccc2c(c1)OCC(C1=NCCN1)O2 (centres undefined),inactive,6.56 µM (active),inactive,inactive,inactive,–,inactive,inactive,7.52 µM (active),inactive,inactive,–,–,4.65 µM (active),20 µM (active),7.94 µM (active),inactive,–,inactive,–
CC(C)NCC(O)COc1cccc2[nH]ccc12 (centres undefined),–,–,–,–,–,–,–,–,–,–,–,–,–,–,inactive,–,–,–,–,inactive
CNCC(O)c1ccc(O)cc1 (centres undefined),inactive,inactive,inactive,inactive,inactive,inactive,inactive,inactive,–,inactive,inactive,inactive,inactive,inactive,inactive,inactive,inactive,inactive,inactive,–
Cc1ccc(S(=O)(=O)N[C@@H](CCCCN)C(=O)CCl)cc1,inactive,inactive,inactive,inactive,inactive,–,–,inactive,–,–,inactive,inactive,inactive,inactive,inactive,inactive,inactive,–,inactive,inactive
CCn1cc(C(=O)O)c(=O)c2ccc(C)nc21,inactive,–,–,–,–,–,inactive,–,–,–,inactive,–,–,–,inactive,inactive,–,–,inactive,–
CC(=O)[C@H]1CC[C@H]2[C@@H]3CC[C@H]4C[C@H](O)CC[C@]4(C)[C@H]3C(=O)C[C@]12C,inactive,inactive,inactive,inactive,inactive,inactive,inactive,inactive,inactive,inactive,inactive,inactive,inactive,inactive,inactive,inactive,inactive,inactive,inactive,inactive
NN=C(N)N,inactive,inactive,inactive,inactive,inactive,inactive,inactive,inactive,inactive,inactive,inactive,inactive,inactive,inactive,inactive,inactive,inactive,inactive,inactive,–
O=c1c(O)c(-c2ccc(O)c(O)c2)oc2cc(O)cc(O)c12,–,–,–,–,–,6.75 µM (active),10.4 µM (active),–,–,2.38 µM (active),39.8 µM (active) and inactive,–,–,–,inactive,–,10.6 µM (active),–,–,28.2 µM (active)
Clc1cccc(N2CCNCC2)c1,inactive,–,–,–,–,–,–,–,–,–,inactive,–,–,–,inactive,inactive,–,–,inactive,–
COC[C@H]1OC(=O)c2coc3c2[C@@]1(C)C1=C(C3=O)C2CCC(=O)[C@@]2(C)C[C@H]1OC(C)=O (some centres undefined),inactive,inactive,inactive,inactive,inactive,inactive,8.28 µM (active),inactive,11.9 µM (active),inactive,inactive,inactive,inactive,inactive,–,–,inactive,–,–,inactive
N#CC(C#N)=Cc1ccc(O)c(O)c1,inactive,inactive,inactive,inactive,inactive,–,–,inactive,16.8 µM (active),18.9 µM (active),–,inactive,inactive,inactive,inactive,inactive,inactive,inactive,inactive,–
Cc1cccc(C)c1NC1=NCCCS1,inactive,inactive,inactive,inactive,inactive,inactive,–,inactive,inactive,–,inactive,inactive,inactive,inactive,inactive,inactive,inactive,inactive,inactive,–
NCC(CC(=O)O)c1ccc(Cl)cc1 (centres undefined),inactive,inactive,inactive,inactive,inactive,–,inactive,inactive,inactive,inactive,inactive,inactive,inactive,inactive,inactive,inactive,inactive,inactive,inactive,–
O=C1NCN(c2ccccc2)C12CCN(CC1COc3ccccc3O1)CC2 (centres undefined),inactive,inactive,inactive,inactive,inactive,inactive,inactive,inactive,inactive,inactive,inactive,inactive,inactive,inactive,inactive,inactive,inactive,inactive,inactive,–
C=C(C)[C@H]1Cc2c(ccc3c2O[C@@H]2COc4cc(OC)c(OC)cc4[C@@H]2C3=O)O1,inactive,0.0465 µM (active),inactive,inactive,inactive,–,–,inactive,inactive,inactive,inactive,inactive,inactive,0.0585 µM (active),5.62 µM (active),1.41 µM (active),inactive,–,inactive,–
